Screening results: PubChem, National Center for Advancing Translational Sciences (NCATS)
Shown are actives, neighbours in structure and some others; about 18% of the full set was active somewhere.
IL-1B inflam inh = inhibitors of inflammasome signaling (IL-1 beta secretion). THP-1 LPS/ATP IL-1B secretion, AlphaLISA, 16 h; stronger effect = lower value. activity change, % at 57.5 µM. 4.7% of 360,000 active; in the data active = activity change below about -50%; inconclusive = mostly about -30% to -49%
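THP-1 cells pretreated 1 hr with compounds (up to 57.5 uM final), then stimulated with LPS (250 ng/mL final) plus ATP (1.25 mM final); secreted IL-1B measured by AlphaLISA after 16 hr, decreased signal indicating inhibition.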
RORg inh = blocks mouse ROR gamma transcriptional activity | P51450 | Drosophila S2 Gal4-RORgamma UAS-luciferase reporter, 20 h | Potency, µM (series often up to 53.6 µM), for inactives: at the highest dose activity change, negative = inhibition, most hits filed as inhibitors | 5.4% of 310,000 active | AID 2551; also: potency is read from the fitted curve at half-maximal effect; nearly all actives have a fitted effect of over 60% in size
Target sequence (P51450 whole entry, looked up, the tested form may be a part): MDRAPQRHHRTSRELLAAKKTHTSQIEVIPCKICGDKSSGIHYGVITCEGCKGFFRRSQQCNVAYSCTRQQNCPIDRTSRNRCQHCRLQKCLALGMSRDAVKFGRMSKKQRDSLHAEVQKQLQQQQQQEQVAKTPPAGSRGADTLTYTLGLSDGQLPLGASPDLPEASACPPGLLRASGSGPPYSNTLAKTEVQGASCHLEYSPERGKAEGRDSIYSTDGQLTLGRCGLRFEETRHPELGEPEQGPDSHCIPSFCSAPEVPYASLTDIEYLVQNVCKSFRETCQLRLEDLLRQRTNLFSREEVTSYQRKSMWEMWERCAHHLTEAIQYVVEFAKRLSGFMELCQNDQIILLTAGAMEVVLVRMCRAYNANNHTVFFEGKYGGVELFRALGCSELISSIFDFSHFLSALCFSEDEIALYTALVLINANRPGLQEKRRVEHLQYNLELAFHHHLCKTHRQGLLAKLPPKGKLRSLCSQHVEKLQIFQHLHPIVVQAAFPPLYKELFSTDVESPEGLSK
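Stably transfected Drosophila Schneider cells are the test system, with ROR gamma fused to Gal4 and luciferase under UAS control; luminescence is read after 20 hr of 700 uM copper sulfate induction at ambient temperature.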
TDP1 cell CPT = DT40-hTDP1 cell growth loss with CPT; chicken DT40 Tdp1-/-;hTDP1 cells + 20 nM CPT, ATP luminescence, 48 h; Potency, µM (series often up to 46.2 µM), without a hit: top-dose activity change, negative = growth inhibition, hits mostly inhibitors; 12% of 420,000 active; also: potency is read from the fitted curve at half-maximal effect; nearly all actives have a fitted effect of over 55% in size
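Cell growth measured by CellTiter-Glo luminescence after a minimum 48 h, 37 C compound exposure with 20 nM CPT in Tdp1-knockout DT40 cells stably expressing hTDP1, seeded 400/well; qHTS titration format.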
VP16 counter = inhibits Gal4-VP16 luciferase reporter, ROR gamma counter-screen. 3.5% of 310,000 active. Drosophila S2 Gal4-VP16 UAS-luciferase, luminescence, 20 h. Potency, µM (highest dose often 53.6 µM), without a hit: at the highest dose activity, negative = inhibition, hits mostly inhibitors;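 also: Gal4-VP16 expression switched on by copper sulfate through the metallothionein promoter; potency is read from the fitted curve at half-maximal effect; nearly all actives have a fitted effect of over 50% in size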
DT40 TDP1 no CPT = qHTS for Inhibitors of human tyrosyl-DNA phosphodiesterase 1 (TDP1): qHTS in cells in absence of CPT. DT40 Tdp1-/- hTDP1 cells, no CPT, ATP luminescence, 48 h. Potency, µM (top dose mostly 46.2 µM), without a hit: at the top dose activity change, negative = growth inhibition, hits mostly inhibitors. 15% of 420,000 active; also: potency is read from the fitted curve at half-maximal effect; nearly all actives have a fitted effect of over 55% in size
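Camptothecin absent (DMSO only). Human TDP1-complemented DT40 knockout cells, 400 cells/well, 37 °C for minimum 48 hr; ATP measured via CellTiter-Glo, 30 min dark incubation, luminescence.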
LDHA inh = LDHA (human) enzyme inhibition. 0.15% of 480,000 active. purified LDHA, NADH/diaphorase-resazurin fluorescence; stronger effect = lower value. activity change, % (values are at about 110 or 230 µM). AID 1347041; in the data active = activity change below about -30%; inconclusive = mostly about -25% to -30%;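 also: plate controls were DMSO wells for no effect and wells without enzyme for full effect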
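Resorufin fluorescence (ex540/em590), read at 0 and 20 min after diaphorase/resazurin addition, reports the NADH left after a 5 min room-temperature reaction of 2 nM human LDH5 with 0.06 mM NADH and 0.2 mM pyruvate.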
* hit, by the source's call; ? = inconclusive; · = no result shown; ! = repeats disagree; [ ] = dose if it differs, or a comment. Unless noted, calls follow the shape of the dose curve; as a rule, active = well fitted curve in the direction sought with a large enough effect; inconclusive = small, poorly fitted or top-dose-only effect, or another doubt; inactive = no such curve, though single readings can be large; an effect the other way counts as inactive or inconclusive. Unless noted, % is scaled to controls: 0 for no effect and ±100 for the full control effect.

SMILES	IL-1B inflam inh	RORg inh	TDP1 cell CPT	VP16 counter	DT40 TDP1 no CPT	LDHA inh
COCCCn1cnc2c(c1=O)c1nc3ccccc3nc1n2-c1ccccc1	2.5	6.4%	?	-5.6%	-27.6%	-4.5
O=C(NCc1cccnc1-n1cccn1)c1ccc(-c2ccc(F)cc2)o1	·	·	·	·	·	-7.9
O=C(Cc1cccs1)Nc1nc(-c2ccccc2)cs1	-69.9*	?	23.1µM*	23.2%	8.2µM*	-10.6
O=C(NC1CCCc2ccccc21)c1ccc2ccccc2n1 (configuration not stated)	·	·	·	·	·	5.1
Cc1ccc(-c2nc(NC(=O)c3cc(C)on3)sc2C)c(C)c1	·	·	·	·	·	5.2
Cc1ccccc1Cn1c(C(C)O)nc2ccccc21 (configuration not stated)	1.7	-11.1%	?	-2.1%	?	-5.7
O=C(Nc1nnc(C2CC2)s1)C1CC(c2cccc(F)c2)=NO1 (configuration not stated)	·	·	·	·	·	11.0
CCCS(=O)(=O)c1c(S(=O)(=O)CCC)c2c(N)cccn2c1C(=O)c1ccc(F)cc1	?	9.0%	-26.7%	14.3%	?	10.2
C=CS(=O)(=O)c1ccc(Oc2ccc(S(=O)(=O)C=C)cc2)cc1	-104.6*	3.16µM*	2.31µM*	2.24µM*	2.31µM*	-8.7
CCc1cc(=O)oc2c(CN3CCN(C)CC3)c(O)ccc12	13.3	2.4%	18.0%	1.2%	-7.7%	-1.7
O=C(Nc1ccc(OC(F)(F)F)cc1)N1CCN(c2ccnc3cc(Cl)ccc23)CC1	?	?	4.61µM*	28.2µM*	5.17µM*	2.6
Cc1nc(CN2C(=O)COc3ccc(S(=O)(=O)NC4CCCCCCC4)cc32)no1	·	·	·	·	·	-12.9
O=C(OCC(=O)N(/N=C/c1ccccc1)c1cccc(C(F)(F)F)c1)c1cc(Cl)ccc1[N+](=O)[O-]	·	·	·	·	·	7.6
CCOC(=O)c1ccccc1NS(=O)(=O)c1c(-c2ccc(C)cc2)csc1C(=O)OC	·	·	6.51µM*	·	5.8µM*	6.1
CC(=O)N(Cc1cc2c(C)cc(C)cc2[nH]c1=O)C1CCCCC1	1.5	0.3%	-20.6%	3.2%	-26.7%	-4.8
CSc1ccc(CCNC(=O)CCc2c(C)nc3c(-c4ccccc4)c(C)nn3c2C)cc1	·	·	?	·	20.6µM*	0.9
CC1CCc2nc(NC(=O)COc3ccc(C(C)(C)C)cc3)sc2C1 (configuration not stated)	·	·	?	·	?	-3.8
CCOC(=O)c1c(C)oc2ncnc(N3CCN(c4ccccc4)CC3)c12	·	·	8.2µM*	·	8.2µM*	-7.2
O=C(c1ccccc1Cl)N1N=C(c2ccc(Br)cc2)CC1c1nc2ccccc2[nH]1 (configuration not stated)	-67.2*	?	?	?	16.4µM*	-1.7
Cc1c(C(=O)NC2CC2)oc2ccccc12	-19.9	·	3.1%	·	-23.0%	-4.0
COc1ccc2cc([C@H](C)C(=O)NCCc3cccs3)ccc2c1	·	·	·	·	·	-1.8
Cc1cc(C(F)(F)F)nn1CC(=O)NNC(=S)Nc1cccc(Cl)c1	10.2	11.2µM*	2.2%	?	5.0%	-1.7
CNC(=O)c1[nH]cnc1C(=O)Nc1cccc(OC)c1	-3.2	7.08µM*	?	14.1µM*	-29.8%	-2.3
COc1ccc(/C=C2\C(=O)NC(=O)c3ccccc32)cc1OC	51.2	·	1.64µM*	·	1.46µM*	14.2
CCn1cc(C(=O)N2CCN(C)CC2c2ccccc2)c2ccccc21 (configuration not stated)	·	·	·	·	·	1.0
SMILES	IL-1B inflam inh	RORg inh	TDP1 cell CPT	VP16 counter	DT40 TDP1 no CPT	LDHA inh
O=C(c1cc(Cl)cc(Cl)c1)N1CCN(c2cc(C(F)(F)F)nc3ccccc23)CC1	22.6	3.4%	20.6µM*	3.3%	11.6µM*	-2.8
COc1cc(SC#N)ccc1N=Cc1c(C)[nH]n(-c2cccc3ccccc23)c1=O	-76.4*	?	10.3µM*	?	10.3µM*	-1.4
CC(C)(C)C(=O)N1CCN(c2ccnc3cc(Cl)ccc23)CC1	-13.5	35.5%	?	-8.6%	?	-5.3
COc1ccc(CCNC(=O)Nc2cccc(CN3CCOC3=O)c2)cc1	·	·	·	·	·	-1.4
C/C(CC(=O)Nc1cc(C)ccn1)=N\NC(=O)c1ccc(C)cc1	0.0	?	?	17.5%	?	1.2
COCCCNC(=O)CC1C[C@H](C(=O)N2CCOCC2)[C@@]2(CCC3CCCC3)c3[nH]c4ccc(OC)cc4c3CCN2C1=O (some centres not stated)	-1.9	·	?	·	-21.5%	-2.1
CCC1CSC(Nc2ccc(C)cc2C)=N1 (configuration not stated)	·	·	·	·	·	-3.3
O=C(O)CSCC(=O)N1CCN(c2cc(C(F)(F)F)nc3ccccc23)CC1	24.3	-9.5%	12.1%	-0.9%	-22.8%	-10.5
Cc1cc2ccccc2n1CCNC(=O)c1ccc(Br)o1	-25.9	-35.0%	-28.5%	-14.6%	29.1µM*	-8.8
COc1cc(C#N)ccc1OCc1ccccc1Br	·	·	·	·	·	-2.4
S=C(Nc1ccc(Oc2ccc(NC(=S)NC3CCCCC3)cc2)cc1)NC1CCCCC1	-2.3	1µM*	?	?	?	-6.3
CCc1nc2ccc(C(=O)N3CCN(c4ccccc4)CC3)cn2c1N(C)CCCc1ccccc1	-3.8	·	13µM*	·	16.4µM*	-2.6
CC(=O)N1CCN(c2ccc(NC(=O)c3ccc(Br)o3)cc2Cl)CC1	?	15.7%	16.4µM*	12.2%	25.9µM*	1.5
Cc1sc(NC(=O)c2cccs2)c(C(c2cccnc2)N2CCOCC2)c1C (configuration not stated)	·	·	·	·	·	3.8
CCN(CC)S(=O)(=O)c1cccc(NC(=O)/C=C/c2ccc([N+](=O)[O-])cc2)c1	5.0	8.7%	-1.9%	-9.6%	?	-6.3
CC(=O)c1ccc(S(=O)(=O)NC2CC(=O)N(c3ccc(C)c(C)c3)C2)cc1 (configuration not stated)	6.2	·	14.6µM*	·	14.6µM*	4.2
CCOC(=O)c1cc(-c2ccccc2)sc1NC(=O)C(C)Sc1nnc(C)s1 (configuration not stated)	-77.4*	?	-59.3%	-3.9%	-84.0%	4.0
CNc1ccccc1C(C)(C)c1cc(-c2cccc(OC)c2)no1	7.4	1.41µM*	4.61µM*	?	5.17µM*	2.3
CCCNC(=O)CCCCn1c(=S)[nH]c2c([nH]c3ccc(OC)cc32)c1=O	6.4	-2.2%	5.8µM*	-3.8%	5.8µM*	0.9
CCN(CCCNC(=O)CCCn1c(=O)[nH]c2ccccc2c1=O)c1cccc(C)c1	?	22.0%	?	-8.0%	20.6µM*	3.5
CNC(=O)c1ccc(-c2nc(CN3CCN(C(=O)Nc4ccc(C)c(F)c4)CC3)c(C)o2)cc1	·	·	·	·	·	11.0
COc1ccc(CCNC(=O)C(=O)c2cn(CC(=O)N3CCCC3)c3ccccc23)cc1OC	-29.7	·	-8.7%	·	20.6µM*	-0.5
CC(C)(C)c1nc2cc(NC(=O)c3cc[n+]([O-])cc3)ccc2o1	·	·	·	·	·	12.5
COc1ccc(CC(=O)Nc2cc(S(=O)(=O)N3CCCCC3)ccc2C)cc1OC	27.1	?	?	?	18.4µM*	-0.2
O=C(NCCc1cccs1)C1CCN(c2ccc(C(F)(F)F)cn2)CC1	·	·	·	·	·	-30.6*
